Structures are written as SMILES. About 83,000 compounds went through this panel and 20% of them were active in at least one assay; those are over-represented in the sample as a whole.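 Activity criterion: percent growth below 10, measured after cells in 96-well plates were exposed to a single compound concentration for 48 hours.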 A number with no mark means an inactive call. Calls of active or inactive are those of the source.

Some test systems named below: RPMI-8226 leukemia; OVCAR-8 ovarian; OVCAR-5 ovarian; OVCAR-4 ovarian; SK-OV-3 ovarian; IGROV1 ovarian; OVCAR-3 ovarian; HS 578T breast; NCI/ADR-RES ovarian; T-47D breast; BT-549 breast; MDA-MB-435 melanoma; SW-620 colon; MCF7 breast; HCT-116 colon; HCC-2998 colon; KM12 colon; MDA-MB-468 breast.
Holding throughout (assay): NCI-60 one-dose screen, 48 h (100 = growth as untreated, 0 = no growth, -100 = all killed)
Holding throughout (details): 10 µM

With `Cc1nc2c(cnn2-c2ccccc2)c(=O)n1-c1ccc(NC(=O)c2ccc(F)cc2)cc1`, the growth in the assay on RPMI-8226 leukemia was 35.2%; with OVCAR-8 ovarian it was 63.7%; with OVCAR-5 ovarian, 97.9%; in the assay with OVCAR-4 ovarian it was 40.1%; in the assay with SK-OV-3 ovarian, 111%; in the assay on IGROV1 ovarian it was 73.5%. The growth with OVCAR-3 ovarian was 85.4%; in the assay on HS 578T breast it was 78.7%; with NCI/ADR-RES ovarian, 42.8%; in the assay with T-47D breast, 18%; in the assay on BT-549 breast, 46%; with MDA-MB-435 melanoma, 53.8%. The growth was 76.5% in the assay on SW-620 colon; 35.8% with MCF7 breast; 48.3% with HCT-116 colon; 79.9% in the assay with HCC-2998 colon; 64.1% in the assay with KM12 colon; 14.5% with MDA-MB-468 breast.
For `COc1ccc(-c2ccc(/C=N/NC(=O)c3[nH]c4ccc(Br)cc4c3-c3ccccc3)s2)cc1`, the growth with RPMI-8226 leukemia is 57.7%; in the assay on OVCAR-8 ovarian, 51.9%; in the assay on OVCAR-5 ovarian, 12.8%; in the assay with OVCAR-4 ovarian, 79.6%; in the assay with SK-OV-3 ovarian it was 117%; with IGROV1 ovarian, 110%. Moreover, the growth was 97.5% in the assay on OVCAR-3 ovarian; 54% with HS 578T breast; 59.9% in the assay with NCI/ADR-RES ovarian; 72% in the assay with T-47D breast; 117% in the assay on BT-549 breast; 107% with MDA-MB-435 melanoma. The growth in the assay on SW-620 colon is 44.8%; with MCF7 breast, 6.19% (active); with HCT-116 colon, 37.5%; in the assay on HCC-2998 colon it was 112%; with KM12 colon, 85.5%; in the assay on MDA-MB-468 breast it was 76.6%.
On to `O=C1Nc2cc(Cl)ccc2/C1=C/c1cccc(OCc2ccccc2)c1`, for which the growth in the assay on RPMI-8226 leukemia is -34.7% (active); with OVCAR-8 ovarian it was -65% (active); in the assay with OVCAR-5 ovarian it was 11.9%; with OVCAR-4 ovarian, 36.7%; with SK-OV-3 ovarian it was 32%; in the assay on IGROV1 ovarian it was 11.1%. In addition, the growth in the assay with OVCAR-3 ovarian was -5.96% (active); with HS 578T breast it was -2.85% (active); with NCI/ADR-RES ovarian, -22.2% (active); with T-47D breast it was 14.7%; with BT-549 breast, -21.8% (active); with MDA-MB-435 melanoma, 10.5%. For the same compound, the growth was 8.71% (active) with SW-620 colon; 2.6% (active) in the assay on MCF7 breast; 3.32% (active) in the assay with HCT-116 colon; -39% (active) with HCC-2998 colon; 4.45% (active) with KM12 colon; 11.9% in the assay on MDA-MB-468 breast.
As to `O=c1[nH][nH]c(Nc2ccccc2)c1N=Nc1ccc(F)cc1`, the growth with RPMI-8226 leukemia is 112%; with OVCAR-8 ovarian, 101%; in the assay with OVCAR-5 ovarian, 112%; in the assay on OVCAR-4 ovarian, 80.5%; in the assay on SK-OV-3 ovarian, 94.5%; in the assay on IGROV1 ovarian, 80.3%. In addition, the growth in the assay on OVCAR-3 ovarian is 103%; with HS 578T breast, 65.2%; in the assay with NCI/ADR-RES ovarian, 100%; in the assay on T-47D breast, 36.4%; in the assay with BT-549 breast it was 65.3%; in the assay with MDA-MB-435 melanoma it was 99.4%. The growth is 109% in the assay on SW-620 colon; 13.9% in the assay with MCF7 breast; 87% in the assay on HCT-116 colon; 55.3% in the assay on KM12 colon; 27.8% with MDA-MB-468 breast.
As for `CN1CCCN(Cc2ccc(C(=O)Nc3cccc(Nc4ccc5cc(O)ccc5n4)c3)cc2C(F)(F)F)CC1`, the growth with RPMI-8226 leukemia is -20.5% (active); in the assay with OVCAR-8 ovarian, 101%; with OVCAR-5 ovarian, 131%; in the assay with OVCAR-4 ovarian, 77.2%; with SK-OV-3 ovarian, 116%; with IGROV1 ovarian it was 88.6%. In addition, the growth is 76.9% in the assay on OVCAR-3 ovarian; 61.9% with HS 578T breast; 90.7% in the assay on NCI/ADR-RES ovarian; 88.7% with T-47D breast; 98% with BT-549 breast; 37.9% in the assay with MDA-MB-435 melanoma. In addition, the growth in the assay on SW-620 colon is -25.8% (active); in the assay on MCF7 breast, -22.8% (active); with HCT-116 colon, 3.55% (active); in the assay on KM12 colon, 25.8%; in the assay on MDA-MB-468 breast, 5.76% (active).
Take `CO[C@@H]1CSSC1Cn1nc(-c2ccc(Oc3ccccc3)cc2)c2c(N)ncnc21` (stereo partly specified): the growth is 34.6% with RPMI-8226 leukemia; 75.5% in the assay on OVCAR-8 ovarian; 62.5% in the assay with OVCAR-5 ovarian; 53.3% in the assay on OVCAR-4 ovarian; 1.98% (active) in the assay with SK-OV-3 ovarian; 53.1% with IGROV1 ovarian. In addition, the growth was 56% in the assay with OVCAR-3 ovarian; 61.6% with HS 578T breast; 57.5% in the assay with NCI/ADR-RES ovarian; 7.37% (active) with T-47D breast; 35.5% in the assay on BT-549 breast; -72.1% (active) in the assay with MDA-MB-435 melanoma. Moreover, the growth with SW-620 colon was 29.1%; in the assay with MCF7 breast, 16.5%; in the assay on HCT-116 colon it was 9.66% (active); in the assay on HCC-2998 colon, 47.5%; in the assay on KM12 colon, 38%; with MDA-MB-468 breast, -12.9% (active).
`CNC(=O)c1cc(-c2ccc(NC(=O)Nc3ccc(C)cc3)cc2)nc2cccnc12`: the growth was 88.8% in the assay on RPMI-8226 leukemia; 97.8% in the assay on OVCAR-8 ovarian; 105% in the assay with OVCAR-5 ovarian; 108% in the assay on OVCAR-4 ovarian; 91.1% in the assay with SK-OV-3 ovarian; 92.8% in the assay with IGROV1 ovarian. In addition, the growth with OVCAR-3 ovarian was 105%; in the assay on HS 578T breast, 106%; with NCI/ADR-RES ovarian, 94.3%; in the assay on T-47D breast, 89.6%; in the assay on BT-549 breast it was 104%; in the assay with MDA-MB-435 melanoma, 109%. The growth was 104% in the assay on SW-620 colon; 45.6% with MCF7 breast; 89.7% in the assay on HCT-116 colon; 121% with HCC-2998 colon; 102% with KM12 colon; -14.3% (active) with MDA-MB-468 breast.
As for `C=C[C@H]1[C@H](O[C@@H]2OC(CO)[C@@H](O)[C@H](O)C2OC(=O)c2c(O)cc(O)cc2-c2cccc(O)c2)OC=C2C(=O)OCC[C@H]21` (stereo partly specified), the growth was 106% in the assay on RPMI-8226 leukemia; 102% in the assay with OVCAR-8 ovarian; 100% with OVCAR-5 ovarian; 108% in the assay with OVCAR-4 ovarian; 95.7% in the assay on SK-OV-3 ovarian; 101% with IGROV1 ovarian. The growth in the assay on OVCAR-3 ovarian is 112%; with HS 578T breast it was 99.7%; in the assay on NCI/ADR-RES ovarian, 102%; in the assay on T-47D breast, 99.3%; with BT-549 breast, 94.8%; with MDA-MB-435 melanoma, 102%. In addition, the growth with SW-620 colon is 105%; in the assay on MCF7 breast it was 93.5%; with HCT-116 colon it was 94.4%; in the assay with HCC-2998 colon, 106%; with MDA-MB-468 breast, 96.5%.
Consider `O=C1Nc2cc(Cl)ccc2/C1=C/c1ccc(OCc2ccc(Br)cc2F)cc1`, for which the growth in the assay on RPMI-8226 leukemia was 0.87% (active); with OVCAR-8 ovarian, -79.6% (active); with OVCAR-5 ovarian it was 25.2%; in the assay with OVCAR-4 ovarian, -53.8% (active); in the assay with SK-OV-3 ovarian it was -20.3% (active); in the assay on IGROV1 ovarian, -41.9% (active). Also, the growth is -82.1% (active) with OVCAR-3 ovarian; -16.8% (active) with HS 578T breast; -71% (active) in the assay with NCI/ADR-RES ovarian; -48.4% (active) in the assay on T-47D breast; -18.7% (active) in the assay on BT-549 breast; -27.5% (active) with MDA-MB-435 melanoma. The growth in the assay on SW-620 colon is -56% (active); with MCF7 breast it was 6.09% (active); in the assay on HCT-116 colon it was -73% (active); with HCC-2998 colon it was 19.5%; in the assay on KM12 colon it was -7.72% (active); in the assay on MDA-MB-468 breast it was -70.1% (active).
With `CC1(C)CC[C@]2(C(=O)N3CCOCC3)CC[C@]3(C)C(=CC[C@@H]4[C@@]5(C)CC[C@H](NCO)C(C)(C)[C@@H]5CC[C@]43C)[C@H]2C1`, the growth in the assay with RPMI-8226 leukemia is -38.5% (active); with OVCAR-8 ovarian, -73.5% (active); in the assay on OVCAR-5 ovarian it was -99.9% (active); with OVCAR-4 ovarian it was -89.5% (active); with SK-OV-3 ovarian, -86.4% (active); in the assay on IGROV1 ovarian, -85.6% (active). Moreover, the growth in the assay with OVCAR-3 ovarian was -82.7% (active); in the assay on HS 578T breast, -68.2% (active); with NCI/ADR-RES ovarian it was -73.1% (active); in the assay on T-47D breast, -72.4% (active); with BT-549 breast, -92.2% (active); in the assay on MDA-MB-435 melanoma it was -96.4% (active). The growth is -88.8% (active) in the assay on SW-620 colon; -80.3% (active) with MCF7 breast; -88.9% (active) with HCT-116 colon; -90.5% (active) in the assay with KM12 colon; -97% (active) in the assay with MDA-MB-468 breast.
